PubChem BioAssay (NCI)
Several values for one entry are separate records, joined by “and”; a condition that tells them apart may be missing. Equal values may be shown once. This is part of a sample that, as a whole, favours compounds with a hit. Of some 83,000 tested, about 20% had one in any assay.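 The test compound was applied at a single concentration to cells in 96-well plates for 48 hours, and percent growth was recorded.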

How the values were obtained:
Assay in all cases: NCI-60 one-dose screen, 48 h (100 = growth as untreated, 0 = no growth, -100 = all killed)
Conditions in all cases: 10 µM unless noted; active = growth percent below 10; inactive = the rest
[1] = tested on: SR leukemia
[2] = tested on: RPMI-8226 leukemia
[3] = tested on: OVCAR-8 ovarian
[4] = tested on: OVCAR-5 ovarian
[5] = tested on: OVCAR-4 ovarian
[6] = tested on: SK-OV-3 ovarian
[7] = tested on: IGROV1 ovarian
[8] = tested on: OVCAR-3 ovarian
[9] = tested on: HS 578T breast
[10] = tested on: NCI/ADR-RES ovarian

Measured: growth

CC(NC(=O)CCl)c1ccccc1 (stereo not given)
inactive: [1] 99.2% | [2] 107% | [3] 105% | [4] 109% | [5] 98.7% | [6] 102% | [7] 104% | [8] 102% | [9] 92.5% | [10] 104%

COc1cc2c(cc1O)C(=O)CCCC2
inactive: [1] 102% | [2] 104% | [3] 117% | [4] 92.8% | [5] 93.6% | [6] 108% | [7] 64.7% | [8] 101% | [9] 110% | [10] 94.5%

O=C1c2ccccc2CN1c1ccccc1
inactive: [1] 84.5% | [2] 107% | [3] 104% | [4] 98% | [5] 99.3% | [6] 105% | [7] 123% | [8] 108% | [9] 115% | [10] 105%

O=C1c2ccccc2C(c2ccccc2)C1c1ccccc1 (stereo not given)
inactive: [1] 86.3% | [2] 63.4% | [3] 103% | [4] 101% | [5] 86.1% | [6] 93.5% | [7] 91.1% | [8] 105% | [9] 106% | [10] 94.8%

COc1ccc2oc3c(ccc[n+]3C)c(=O)c2c1
inactive: [1] 119% | [2] 104% | [3] 96.5% | [4] 98.9% | [5] 108% | [6] 99.7% | [7] 108% | [8] 109% | [9] 99.8% | [10] 108%

Cc1cc2ccccc2c2cc3ccccc3cc12
inactive: [1] 40.8% | [2] 105% | [3] 98.9% | [4] 86.9% | [5] 94.5% | [6] 90.6% | [7] 61.8% | [8] 100% | [9] 95.2% | [10] 98.8%

CCN(CC)CCO/N=C1\CC(c2ccc(OC)c(OC)c2)Oc2ccccc21 (stereo not given)
inactive: [1] 98.5% | [2] 87.8% | [3] 102% | [4] 95.4% | [5] 96.5% | [6] 96.5% | [7] 88.8% | [8] 111% | [9] 90.3% | [10] 89.6%

CC(=O)Nc1ccc2oc(=O)ccc2c1
inactive: [1] 82.3% | [2] 104% | [3] 106% | [4] 102% | [5] 106% | [6] 102% | [7] 105% | [8] 110% | [9] 109% | [10] 116%

Cc1ccc([N+](=O)[O-])cc1Br
inactive: [1] 83% | [2] 108% | [3] 91.1% | [4] 89.9% | [5] 105% | [6] 96.4% | [7] 113% | [8] 107% | [9] 94.8% | [10] 108%

CCOC(=O)c1ccncc1
inactive: [1] 101% | [2] 106% | [3] 112% | [4] 107% | [5] 117% | [6] 105% | [7] 111% | [8] 105% | [9] 101% | [10] 110%

N#CC1c2ccccc2C=CN1C(=O)c1ccccc1 (stereo not given)
inactive: [1] 91.7% and 146% | [2] 105% and 159% | [3] 92.7% and 85% | [4] 110% and 87.5% | [5] 96.8% and 89.7% | [6] 120% and 128% | [7] 101% and 73.9% | [8] 93.6% and 95.9% | [9] 94.2% and 150% | [10] 108% and 107%

Nc1nc(-c2ccccn2)cc(-c2cc(-c3ccccn3)nc(N)n2)n1
inactive: [1] 92% | [2] 111% | [3] 106% | [4] 109% | [5] 105% | [6] 119% | [7] 108% | [8] 110% | [9] 127% | [10] 107%
